# Out of some 340,000 compounds screened, about 1,300 (0.38%) were called active. Many of the other results were omitted from the sample, so actives are more common in it than they were. Values without a mark were called inactive.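 The calls were made as follows: active = maximum activity change below -70%; inconclusive = maximum activity change between -70% and -50%; inactive = maximum activity change above -50%.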
# Biological target: Voltage-gated inwardly rectifying potassium channel KCNH2 (Homo sapiens) (UniProt Q12809)
# Assay: qHTS for Inhibitors of KCHN2 3.1: Wildtype qHTS
# Details: U2OS, BacMam KCNH2, thallium flux FluxOr; at 1.84 µM; active compounds read low
# Source text: Many antipsychotic drugs that inhibit the neurotransmitter dopamine also bind to hERG1 channel which might help explain their antipsychotic activity but also produces cardiac side effects. The discovery of the novel KCNH2 3.1 isoform offers a potential new target for the development of antipsychotic drugs without cardiac side effects. This proposal will use a high throughput thallium flux assay developed for KCNH2 to screen compounds that modulate the activity of KCNH2 3.1. The wild type KCNH2 channel will also be screened in parallel to help define the selective modulators of this KCNH2 3.1 potassium channel. The resulting compounds will be validated in electrophysiology experiments. The availability of animal models will allow future testing in vivo for effects on memory and other aspects of animal physiology linked with psychosis. NIH Chemical Genomics Center [NCGC] NIH Molecular Libraries Probe Centers Network [MLPCN] MLPCN Grant: MH096539 Assay Submitter (PI): James Barrow, Johns Hopkins University, Lieber Institute for Brain Development
# U2OS cells were resuspended in cell media containing 10% fetal calf serum (FCS) at a concentration of 2 million cells / mL. The solution was treated with the Wild-type virus at 2.03 x 10^8 / mL and allowed to incubate at room temperature in the dark. After 4 hours of incubation, DMEM + 10% fetal bovine serum (FBS) was added to the cell solution. Three microliter was then dispensed into a 1536 tissue culture treated black assay plates which were incubated overnight at 37 C. Two microliter of loading buffer (HBSS + HEPES + Red40 dye quencher + FluxOr dye) was added and the assay plates were incubated for 45 min at room temperature in the dark. […] A stimulation buffer was added to the plate and the second kinetic read (2 min) was obtained. The rate constant was calculated from the kinetic reads and normalized to the positive and negative DMSO controls.
# % is scaled to controls: 0 for no effect and ±100 for the full control effect.
# Sequence of Voltage-gated inwardly rectifying potassium channel KCNH2 (Homo sapiens) (Q12809 whole entry, looked up): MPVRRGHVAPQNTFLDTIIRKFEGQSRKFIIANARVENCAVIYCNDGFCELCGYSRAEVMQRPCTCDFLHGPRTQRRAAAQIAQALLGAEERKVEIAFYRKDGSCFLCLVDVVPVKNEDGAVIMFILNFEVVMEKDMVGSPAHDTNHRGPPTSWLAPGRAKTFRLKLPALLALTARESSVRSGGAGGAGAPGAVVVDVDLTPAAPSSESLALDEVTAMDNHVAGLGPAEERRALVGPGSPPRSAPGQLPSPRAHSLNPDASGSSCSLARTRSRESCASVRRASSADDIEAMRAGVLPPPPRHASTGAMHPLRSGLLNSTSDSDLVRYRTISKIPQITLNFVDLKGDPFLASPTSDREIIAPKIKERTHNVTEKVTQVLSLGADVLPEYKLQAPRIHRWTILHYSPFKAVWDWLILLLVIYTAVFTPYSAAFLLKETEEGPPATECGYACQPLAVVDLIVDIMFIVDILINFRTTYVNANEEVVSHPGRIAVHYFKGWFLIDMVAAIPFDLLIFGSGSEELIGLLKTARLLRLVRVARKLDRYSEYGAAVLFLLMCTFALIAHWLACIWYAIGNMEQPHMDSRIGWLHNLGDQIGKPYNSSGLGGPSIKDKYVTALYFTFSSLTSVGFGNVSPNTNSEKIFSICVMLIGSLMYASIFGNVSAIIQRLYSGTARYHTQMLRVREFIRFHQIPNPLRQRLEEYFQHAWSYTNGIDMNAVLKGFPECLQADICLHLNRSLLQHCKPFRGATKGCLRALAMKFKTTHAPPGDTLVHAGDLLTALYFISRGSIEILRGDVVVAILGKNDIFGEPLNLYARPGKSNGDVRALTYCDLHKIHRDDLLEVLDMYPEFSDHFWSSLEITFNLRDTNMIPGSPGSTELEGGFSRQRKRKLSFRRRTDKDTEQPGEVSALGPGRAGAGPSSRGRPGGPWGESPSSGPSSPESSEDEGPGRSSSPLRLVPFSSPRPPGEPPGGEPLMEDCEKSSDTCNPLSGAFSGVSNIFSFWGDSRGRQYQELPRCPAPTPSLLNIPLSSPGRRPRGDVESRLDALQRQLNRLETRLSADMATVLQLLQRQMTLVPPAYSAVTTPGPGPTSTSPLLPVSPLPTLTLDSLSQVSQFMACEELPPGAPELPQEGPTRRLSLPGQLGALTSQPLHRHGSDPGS
row,Structure (SMILES),activity change
1,NCC(O)c1ccc(O)cc1 (stereo not given),2.77%
2,CCOC(=O)C1(CCc2ccccc2)CCN(Cc2ccco2)CC1,-42.5%
3,NCCc1ccc(S(=O)(=O)F)cc1,-7.95%
4,CCOC(=O)C1(Cc2ccc(Cl)cc2)CCN(C(C)CCn2cccn2)CC1 (stereo not given),-90.9% (active)
5,O=C1NC(=O)C(CCOc2ccccc2)(CCc2ccccc2)C(=O)N1,-6.81%
6,CC1(C)Cc2c(C#N)c(N3CCNCC3)nc(-c3ccco3)c2CS1,-1.97%
7,CC(=NCC1CCCO1)c1c(O)n(-c2ccccc2)c(=O)[nH]c1=O (stereo not given),-12.8%
8,CC(Cc1ccccc1)NCCC(c1ccccc1)c1ccccc1 (stereo not given),-106% (active)
9,CNC(=O)O/N=C(\N)Cc1csc2ccc(Cl)cc12,-2.66%
10,O=Cc1cn(Cc2ccc(F)cc2Cl)c2ccccc12,0.945%
